Compound activity as filed in PubChem.
Rows were chosen to be rich in hits. Some 19% of all compounds tested hit in one or more screens of this group.
TDP1 cell noCPT = qHTS for Inhibitors of human tyrosyl-DNA phosphodiesterase 1 (TDP1): qHTS in cells in absence of CPT. hit rate 15% among 420,000. DT40 Tdp1-/- hTDP1 cells, no CPT, ATP luminescence, 48 h. AID 686978, 2013. Potency, µM (series often up to 46.2 µM), for the others: top-dose activity change, negative = growth inhibition, hits mostly inhibitors; note: potency is the fitted concentration of half-maximal effect; % is set by controls: 0 for no effect and ±100 for the full control effect; nearly all actives have a fitted effect of over 55% in size
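Compound effects on proliferation are scored in DT40 Tdp1-/-;hTDP1 cells in the absence of CPT. ATP levels (CellTiter-Glo luminescence) are recorded after a ≥48 hr, 37 °C incubation.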
MCF10A rereplic = DNA re-replication induction in MCF 10a cells | MCF 10A DNA re-replication, Hoechst nuclear intensity, 48 h | Potency, µM (top dose mostly 46.1 µM), for the others: at the top dose activity, positive = re-replication, actives largely listed as activators | hit rate 2.9% among 350,000; note: potency is the fitted concentration of half-maximal effect; % of control where 0% means no effect; nearly all actives have a fitted effect of over 50% in size
IL1B secr inh = inflammasome signaling inhibition, IL-1 beta readout; hit rate 4.7% among 360,000; THP-1 LPS/ATP IL-1B secretion, AlphaLISA, 16 h; active compounds read low; activity change, % at 57.5 µM; in the data active = activity change below about -50%; inconclusive = mostly about -30% to -49%; note: % is set by controls: 0 for no effect and ±100 for the full control effect
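THP-1 cells pretreated 1 hr with compounds (up to 57.5 uM final), then stimulated with LPS (250 ng/mL final) plus ATP (1.25 mM final); secreted IL-1B measured by AlphaLISA after 16 hr, decreased signal indicating inhibition.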
TDP1 cell CPT = DT40-hTDP1 cell growth loss with CPT; chicken DT40 Tdp1-/-;hTDP1 cells + 20 nM CPT, ATP luminescence, 48 h; Potency, µM (series often up to 46.2 µM), without a hit: at the highest dose activity change, negative = growth inhibition, actives largely listed as inhibitors; hit rate 12% among 420,000; note: potency is the fitted concentration of half-maximal effect; % is set by controls: 0 for no effect and ±100 for the full control effect; nearly all actives have a fitted effect of over 55% in size
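Chicken DT40 Tdp1-/- cells stably complemented with human TDP1 were seeded at 400 cells/well in medium containing 20 nM camptothecin, exposed to pin-transferred compounds, and grown at 37 °C for at least 48 hr. Viability was read as ATP luminescence.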
BCR signal inh = inhibitors of chronic active B-cell receptor signaling; Potency, µM (series often up to 46.1 µM), inactives show at the top dose activity change, negative = inhibition, actives largely listed as inhibitors; ABC-DLBCL IkBa-CBG/CBR reporter, luminescence ratio, 4 h; hit rate 0.05% among 340,000; AID 493014; active = well fitted inhibition curve with a large enough effect in the signal ratio, with a control signal flat, not every such curve was filed as active; inconclusive = small, poorly fitted or top-dose-only effect, or effect the other way, or a change in a side signal; the % refers to the signal ratio;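 note: potency is the fitted concentration of half-maximal effect; plate controls were basal doxycycline-induced cells for no effect and cells given 10 µM MG132 for full effect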
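Doxycycline induced both beetle luciferases in TMD8 lymphoma cells; IKK-driven degradation limits the IkappaBalpha-fused green signal, while red luminescence normalises for cell number and nonspecific effects. Compounds tested up to 46 uM, 4 hrs.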
SW480 rereplic = induces DNA re-replication in SW480 colon adenocarcinoma cells; SW480 DNA re-replication, Hoechst DNA content imaging, 48 h; Potency, µM (series often up to 46.1 µM), without a hit: at the highest dose re-replication activation, most hits filed as activators; hit rate 1.8% among 340,000; AID 624297; note: potency is the fitted concentration of half-maximal effect; % of control where 0% means no effect; nearly all actives have a fitted effect of over 55% in size
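Per well, 250 cells were exposed to pinned compound for 48 hr. Nuclear DNA was visualised with Hoechst (40 min, 37 C) and total object intensity recorded by fluorescence scanning.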
* marks the source's active call; other numbers are inactive results; u = inconclusive; x = no result shown. Unless noted, calls come from the whole dose curve; as a rule, active = well fitted curve in the direction sought with a large enough effect; inconclusive = small, poorly fitted or top-dose-only effect, or another doubt; inactive = no such curve, though single readings can be large; an effect the other way counts as inactive or inconclusive.

SMILES | TDP1 cell noCPT | MCF10A rereplic | IL1B secr inh | TDP1 cell CPT | BCR signal inh | SW480 rereplic
Cc1cc(=O)n2nc(N3CCC(C(=O)NCCCOC(C)C)CC3)sc2n1 | -6% | x | x | -27% | x | x
Cc1csc(-c2nc3ccccc3n2C(C(=O)Nc2c(C)cccc2C)C2CC2)c1 (configuration not stated) | u | x | 83 | u | x | x
CC(C)c1ccc(NC(=O)CSC2=Nc3ccccc3C3=NC(CC(=O)NC4CCCCC4)C(=O)N23)cc1 (configuration not stated) | 21µM* | x | x | 21µM* | 6% | x
CCCCNCC#CCOc1cc(C)ccc1C(C)C | u | 2% | -70* | u | u | -1%
Cc1csc(N(C)C(=O)CSc2nnc(COc3cccc4ccccc34)o2)n1 | 5.8µM* | -6% | 29 | 5.8µM* | u | -1%
Cc1ccc(NC(=O)c2ccc(COc3ccccc3Cl)o2)cc1 | u | x | x | u | 5% | x
Cc1ccc(C)c(NC(=O)CN(C)C(=O)c2ccccc2OCc2c(C)noc2C)c1 | 0% | 5% | -7 | -18% | 7% | 5%
Cc1ccc(S(=O)(=O)NCc2ccc(C(=O)NCCCN3CCC(Cc4ccccc4)CC3)cc2)cc1 | -7% | 4% | -65* | 6% | 4% | 2%
Cc1ccc(S(=O)(=O)NC(CC(C)C)C(=O)N2CCN(C/C=C/c3ccccc3)CC2)cc1 (configuration not stated) | 16µM* | 34% | -16 | 16µM* | u | -9%
COc1ccc(COC(=O)CCS(=O)(=O)c2ccc(C)cc2)cc1 | 4% | 20% | 37 | 3% | -4% | -80%
COc1ccc(OC)c(CNC(=O)c2nn(C)c3c2CS(=O)(=O)c2ccccc2-3)c1 | -19% | 1% | -2 | 4% | -4% | -6%
O=C(C[n+]1cc(Br)cc2ccccc21)c1ccc(Br)cc1 | u | u | -66* | u | 7% | -1%
Cc1cccc(N2CC(C(=O)Nc3nnc(SCc4cccnc4)s3)CC2=O)c1 (configuration not stated) | 3% | 4% | 21 | 2% | 13% | -3%
O=[N+]([O-])c1ccc2c(c1)C(N1CCN(CCO)CC1)Cc1ccc(F)cc1S2 (configuration not stated) | u | x | 0 | u | x | x
Cc1c(C(=O)NC2CCCc3ccccc32)cccc1[N+](=O)[O-] (configuration not stated) | 13µM* | 0% | 11 | u | -16% | 0%
COc1cccc(-c2sc3ccc(OC)cc3c2C#CCCO)c1 | u | u | 16 | 26µM* | u | 8%
CCCCn1c(N)c(N(CC(C)C)C(=O)c2ccc(-c3ccc(Cl)cc3)o2)c(=O)[nH]c1=O | u | 23µM* | u | u | 11% | -8%
Cc1ccc(S(=O)(=O)NCCCNS(=O)(=O)c2ccccc2[N+](=O)[O-])cc1 | -22% | 3% | -3 | u | -1% | 22%
O=C(N/N=C/c1ccccc1Cl)c1ccncc1 | -13% | u | -10 | 0% | 4% | 4%
CN(Cc1ccccc1)C(=O)COC(=O)c1ccc[nH]c1=O | 6% | 8% | -11 | 5% | -1% | u
CCn1c2ccccc2c2cc(NC(=O)C(C)Oc3ccccc3)ccc21 (configuration not stated) | u | 0% | 0 | -26% | u | 5%
NS(=O)(=O)c1cccc(NS(=O)(=O)c2ccc(/C=C/C(=O)O)cc2)c1 | -4% | 1% | 11 | 5% | 0% | -8%
CCc1ccccc1NC(=O)c1cc(S(=O)(=O)N2CCCC2)cn1C | -10% | x | x | u | x | x
COc1cc(CNCCc2ccccc2)cc(Cl)c1OCc1ccccc1 | u | 23µM* | -104* | u | u | u
COc1ccc(C)cc1NC(=O)CSc1nc2scc(C)c2c(=O)[nH]1 | -23% | 18µM* | 23 | u | -8% | u
SMILES | TDP1 cell noCPT | MCF10A rereplic | IL1B secr inh | TDP1 cell CPT | BCR signal inh | SW480 rereplic
CCCCn1c(N)c(N(CC(C)C)C(=O)c2cc3c(s2)CCCCC3)c(=O)[nH]c1=O | -22% | -2% | -5 | -1% | u | 7.3µM*
CCOC(=O)C1CCCN(C(=O)c2cc(C)n(C(C)(C)C)n2)CC1 (configuration not stated) | -22% | x | 15 | -5% | x | x
COc1ccc(CCNC(=O)c2ccc3c(c2)CCN3S(=O)(=O)c2ccc(C)cc2)cc1 | 10µM* | x | x | u | x | x
COc1ccc(C(C)=O)cc1CSc1ccc(S(=O)(=O)N2CCCCC2)cn1 | 16µM* | 11% | 0 | u | 13% | -7%
CCc1ccc(-n2c(SCc3cccc(F)c3)nc3[nH]ncc3c2=O)cc1 | 16µM* | x | x | 21µM* | u | x
O=C(NCc1cccs1)c1ccc(CSc2nc3ccncc3n2Cc2cccc(F)c2)cc1 | 21µM* | x | x | u | x | x
Cc1cc(C)c(C)c(S(=O)(=O)NC2CCN(Cc3ccccc3)CC2)c1C | u | 18% | -73* | u | -1% | -4%
COc1ccc(C(=O)NCC(C)(C)N2CCOCC2)cc1S(=O)(=O)N1CCCC1 | -8% | 2% | 0 | -10% | 1% | -4%
O=C(Cn1ncc2c(=O)oc3ccccc3c21)N1CCN(c2ccccn2)CC1 | -16% | 8% | 21 | 1% | 0% | -4%
Cc1cccc(N2CCN(C(=O)c3ccc4ncsc4c3)CC2)c1C | 5.2µM* | 9.2µM* | 12 | 2.1µM* | u | 10µM*
CC(=O)N(CCc1cccc(C)c1)Cc1cc2cc(C)ccc2[nH]c1=O | u | 2% | 13 | 15µM* | -1% | 18%
O=S(=O)(NCCC1=CCCCC1)c1cccc(S(=O)(=O)N2CCOCC2)c1 | 5.8µM* | 2% | 32 | 5.2µM* | 0% | u
O=C(NCc1ccco1)c1ccc(COc2ccccc2Cl)cc1 | u | u | -57* | u | -15% | 7%
Cc1ccc(S(=O)(=O)NNC(=O)CCC(=O)Nc2ccccc2Cl)cc1 | -4% | 8% | -13 | -4% | 3% | -2%
CCCC1=Nc2cc(C(=O)NC3CCCC3)ccc2Sc2ccc(C)cc21 | 1µM* | x | x | 1.5µM* | x | x
COc1ccccc1-c1nc(NCc2cccnc2)c2ccccc2n1 | u | x | x | -17% | x | x
COc1ccccc1N1CCN(CCOc2c(OC)cccc2OC)CC1 | u | 5% | -4 | 18µM* | -14% | -1%
